Out of some 190,000 compounds screened, about 1,300 (0.68%) were called active. The list comes from a sample in which actives are over-represented; it also holds similar structures and randomly drawn compounds. Values without a mark were called inactive. No stated cut-off is given here; in the data, active means inhibition above about 50%; inactive means the rest.

In the test the target is Mannose-6-phosphate isomerase (Homo sapiens) (UniProt P34949). Kind of test: MPI inhibition at elevated mannose 6-phosphate – biochemical, fluorescence intensity, high mannose 6-phosphate, primary screen (AID 1220). The following applies: recombinant PMI enzyme, coupled fluorescence intensity; at 20 µM; stronger effect = higher value.
Mannose-6-phosphate isomerase (Homo sapiens), sequence (P34949 whole entry, looked up): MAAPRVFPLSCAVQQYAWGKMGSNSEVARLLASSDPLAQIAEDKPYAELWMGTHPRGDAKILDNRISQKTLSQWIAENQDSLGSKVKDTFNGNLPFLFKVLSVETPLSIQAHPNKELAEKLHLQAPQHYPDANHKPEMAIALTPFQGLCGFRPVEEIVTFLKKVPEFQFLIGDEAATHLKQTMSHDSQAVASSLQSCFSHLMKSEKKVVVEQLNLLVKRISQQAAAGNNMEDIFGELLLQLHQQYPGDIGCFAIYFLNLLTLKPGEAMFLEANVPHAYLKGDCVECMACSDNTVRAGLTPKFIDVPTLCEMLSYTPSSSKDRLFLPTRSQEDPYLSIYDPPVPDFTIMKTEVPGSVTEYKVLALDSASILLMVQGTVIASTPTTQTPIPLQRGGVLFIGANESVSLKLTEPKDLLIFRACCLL
`CCN(CC)P(=O)(Nc1ccc(SC(F)F)cc1)c1ccc(N(C)C)cc1NC(=O)c1ccco1` (stereo not drawn): the inhibition – broadly, the drop in the measured response relative to a control, in per cent – is 35.4%.

For `O=C(NCc1ccco1)c1ccc(CN2CCOCC2)cc1`, the inhibition is -9.5%.

Turning to `O=[N+]([O-])c1cc(Br)c(O)c(C=Nc2ccc(N3CCOCC3)cc2)c1`, the inhibition was 40.2%.

For `C=CCOc1c(Br)cc(CNc2ccc(NC(=O)C(C)C)c(OC)c2)cc1OC`, the inhibition is 41.7%.

Consider `O=C(O)C1CCCN1c1ncccc1[N+](=O)[O-]` (stereo not drawn), for which the inhibition is 50.8% (active).

`O=C(NC1CCCCC1)NC1CC2CCC(C1)N2C(=O)NCc1ccccc1` (stereo not drawn): the inhibition is -7.9%.

For the compound `CCOC(=O)c1c(OCC)[nH]c2c1cc(O)c1ccccc12`, the inhibition is 54.7% (active).

As for `COc1ccc(-c2cc(C(=O)Nc3cc(C)on3)no2)cc1`, the inhibition was -3.1%.

For `NC(CO)C(=O)NNCc1ccc(O)c(O)c1O` (stereo not drawn), the inhibition is 60.4% (active).

For the compound `Cc1cccc(C)c1NC(=O)C(=O)c1cn(C)c2ccccc12`, the inhibition was -8.1%.

With `Fc1cccc(Cl)c1/C=N/Nc1c(Cl)cncc1Cl`, the inhibition was 8.5%.

In the case of `Cc1cc(N)n(-c2ccc(C(=O)O)cc2)n1`, the inhibition is 2.1%.

With `C=CCn1c(COc2ccc(Cl)cc2)nnc1SCC(=O)NCC(=O)OCC`, the inhibition is -3.6%.

As for `Cc1ccc(N/N=C/c2c(C)c(C#N)c(=O)n(C)c2O)cc1C`, the inhibition was 23.3%.

As for `Oc1ccc(Br)cc1/C=N/Nc1nc(N2CCCCC2)nc(N2CCOCC2)n1`, the inhibition is 20%.

Turning to `CCc1ccc(C2C(C#N)=C(N)N(N(C)C)C3=C2C(=O)CCC3)s1` (stereo not drawn), the inhibition was 59.7% (active).

With `CC(=O)c1cccc(N(C(=O)CNC(=O)c2ccco2)C(C(=O)NCc2ccco2)c2ccccc2)c1` (stereo not drawn), the inhibition is -1.4%.

On to `c1ccc(-n2cnc3ccccc32)cc1`, for which the inhibition was -1.2%.

With `O=[N+]([O-])c1cccc(C2Nc3cccc4cccc(c34)N2)c1`, the inhibition is -12.5%.

With `O=C(Oc1ccc(-c2cnc3ccccc3n2)cc1)c1ccco1`, the inhibition was 15.4%.

As to `CNc1ccc(/C=C(\C#N)c2ccccn2)cc1[N+](=O)[O-]`, the inhibition was -3.1%.

Regarding `O=C(O)CCNC(=O)/C(=C/C=C/c1ccccc1)NC(=O)c1ccccc1`, the inhibition is -0.9%.

Turning to `COc1cc(CN2CCC(C(=O)N3CCN(c4ccccc4F)CC3)CC2)ccc1O`, the inhibition was 13.4%.

For the compound `CCCNC(=S)Nc1ccc2nc(-c3ccccn3)c(-c3ccccn3)nc2c1`, the inhibition is -9.4%.

Take `COc1cc(C(c2oc(CO)cc(=O)c2O)c2oc(CO)cc(=O)c2O)cc(OC)c1OC`: the inhibition is -11.4%.

Take `Cc1ccc(C(=O)N/C(=C/c2ccccc2)C(=O)NCC2CCCO2)cc1` (stereo not drawn): the inhibition is -4.3%.

Regarding `COc1ccc(CCNC(=O)CS(=O)(=O)c2cn(CC(=O)N3CCCC3)c3ccccc23)cc1OC`, the inhibition was 46.9%.

As to `O=C(Nc1ccc2nsnc2c1)N1CCCCCC1`, the inhibition was 21.5%.

Turning to `COCCNC(=O)Cn1nc(C(F)(F)F)cc1C`, the inhibition was 21.9%.

In the case of `CN1CCOc2cc(S(=O)(=O)Nc3ccc(F)cc3)ccc21`, the inhibition is 0.5%.

For the compound `C=CCSC1=N/C(=C\c2cc(OCC)c(OC(C)=O)c([N+](=O)[O-])c2)C(=O)S1`, the inhibition is 38.8%.

For the compound `CCOc1c(O)ccc(C2NC(=O)N(C)C(C)=C2C(=O)OC)c1[N+](=O)[O-]` (stereo not drawn), the inhibition was 60.2% (active).

Consider `O=C(Nc1cc(S(=O)(=O)N2CCOCC2)ccc1N1CCOCC1)c1ccc(S(=O)(=O)N2CCCCC2)cc1`, for which the inhibition is -10.7%.

`Cc1nn(-c2cccc(Cl)c2)c(Cl)c1/C=N/NC(=O)c1cccnc1`: the inhibition is 55.5% (active).

Regarding `CC(C)c1ccc(N2C(=O)CC(Sc3ncn[nH]3)C2=O)cc1` (stereo not drawn), the inhibition is 22.4%.

Consider `NC(=O)c1ccc(N2CCN(c3ccc(O)cc3)CC2)c([N+](=O)[O-])c1`, for which the inhibition was 55.2% (active).

On to `CCOc1cc(N2CCOCC2)c(OCC)cc1NC(=O)CN1CCCC(C)C1` (stereo not drawn), for which the inhibition is 30.5%.

As for `N#CC1=C(N)N(c2ccccc2)C2=C(C(=O)CCC2)C1c1ccccc1` (stereo not drawn), the inhibition is 51.2% (active).

Turning to `O=C(O)c1cc(Cl)c(Cl)cc1C(=O)Nc1cccc2cccnc12`, the inhibition was 46%.

Regarding `CC(C)(C)NS(=O)(=O)c1ccc(OCC(=O)NCCC2=CCCCC2)cc1`, the inhibition was 1.2%.

With `S=C(NCCc1ccccc1)Nc1ccc(Nc2ccccc2)cc1`, the inhibition is 0%.

As for `O=C(c1ccc(S(=O)(=O)N2CCCCC2)cc1)N1CCc2ccccc2C1`, the inhibition was 11.9%.

`CCn1c(C(C)NC(=O)Cc2ccccc2)nc2ccccc21` (stereo not drawn): the inhibition was -0.2%.

`COc1cccc(=O)c2c(C)n(-c3ccc(C(=O)O)cc3)c(C)c12`: the inhibition is -16.3%.

For `CCOC(=O)c1c(-c2ccco2)csc1NC(=O)CSc1nnc(N)s1`, the inhibition is 9.8%.

Regarding `O=C(CCN1CCN(c2ccccc2F)CC1)Nc1ccccc1F`, the inhibition was -3.7%.

With `CN(c1ccc(OCC(=O)Nc2nc(-c3ccccc3)cs2)cc1)S(=O)(=O)c1ccc(F)cc1`, the inhibition is 8.4%.

Regarding `C/C(=N\NC(=O)CNc1cccc(C)c1)c1ccc(Br)s1`, the inhibition is 14.6%.

As for `Cc1ccnc(NC(c2cccnc2)c2ccc3cccnc3c2O)c1` (stereo not drawn), the inhibition is 18%.

`C=CCn1c(SCC(=O)c2ccc(NS(=O)(=O)c3ccccc3)cc2)nnc1-c1cccs1`: the inhibition is -16%.

On to `CC1CCCCC1NC(=O)CO/N=C/c1ccccc1OC(F)F` (stereo not drawn), for which the inhibition is 5.8%.

Regarding `O=C(CCNc1cccc(F)c1)c1cccc([N+](=O)[O-])c1`, the inhibition is 40.6%.

For `O=C(NC1=NCCS1)c1cccc(S(=O)(=O)N2CCCCC2)c1`, the inhibition was 7.1%.

In the case of `COC(=O)CNC(=O)c1cccc(Cl)c1`, the inhibition is -5%.

As for `c1ccc(CCNc2ccnc3cc4ccccc4cc23)cc1`, the inhibition was 63.5% (active).

As to `Clc1ccc(-c2ccc(/C=N/Nc3cc(N4CCOCC4)nc(N4CCOCC4)n3)o2)cc1`, the inhibition was 54.5% (active).

Regarding `COc1cnc(-c2ccccn2)nc1Oc1ccccc1`, the inhibition is 12.7%.

In the case of `O=C1C2C3C=CC(C3)C2C(=O)N1CNc1ccccc1` (stereo not drawn), the inhibition is -1%.

Take `N#C/C(=C\c1ccc(-c2ccc(F)cc2)o1)C(=O)Nc1nc(-c2cccs2)cs1`: the inhibition is 30.8%.

As for `COc1ccc(CCNC(=O)C(=O)NCC2OCCN2S(=O)(=O)c2ccc(Br)cc2)cc1OC` (stereo not drawn), the inhibition is -12.7%.

For the compound `COc1ccc(/C(C)=N/NC(=O)C2CC2)cc1`, the inhibition is -2.9%.

`CCOC(=O)c1cc2cc(OC)ccc2[nH]1`: the inhibition is -9.7%.

Take `COc1ccc2c(c1)CC/C(=C\C=C\c1ccccc1)C2=O`: the inhibition is 52.8% (active).

Consider `Oc1c(CN2CCc3ccccc3C2)cc(Cl)c2cccnc12`, for which the inhibition is 48.3%.

Consider `CCNc1nc(Cl)nc(NCCOc2ccc(C)cc2)n1`, for which the inhibition was 0.4%.

Take `CCC(=O)NC(c1ccc(OC)cc1)c1c(O)ccc2ccccc12` (stereo not drawn): the inhibition was 44.2%.

Turning to `COc1cc2c(C#N)c(N3CCOCC3)nc(N)c2c(N)n1`, the inhibition is 22%.

As to `C/C(=N\NC(=O)CN(c1ccccc1)S(=O)(=O)c1ccccc1[N+](=O)[O-])C(C)(C)C`, the inhibition is 8.8%.

In the case of `COc1ccc(CCn2c(=O)[nH]c3cc(C(=O)NCCc4ccccc4)ccc3c2=O)cc1OC`, the inhibition was -2.6%.

As for `O=C1C(c2ccncc2)=C(O)c2ccccc21`, the inhibition is -4.7%.

On to `CCN(CC)C(=O)c1ccc(Cn2cc([N+](=O)[O-])cn2)o1`, for which the inhibition is 0%.

As for `Cc1cc(C)c(C(=O)/C=C/C=C/c2ccccc2)c(=O)[nH]1`, the inhibition was 22.8%.

Turning to `CCOc1cccc(C=Nc2cc(C)cc(C)c2O)c1O`, the inhibition is 7%.

Turning to `Nc1ccc(N2CCCCC2)c(Cl)c1`, the inhibition was 2.9%.

Consider `Cn1c(=O)c2c(nc(N3CCCC3)n2CC(O)CO)n(C)c1=O` (stereo not drawn), for which the inhibition is -12.4%.

As to `COc1ccc(/C=N/Nc2nonc2N)cc1OC`, the inhibition is -6.6%.

For `O=C(O)[C@@H]1[C@@H]2C[C@@H]2CN1c1ncccc1[N+](=O)[O-]`, the inhibition was 65.1% (active).

As to `CC(/C=N\NC(=O)CN1CCN(Cc2ccccc2)CC1)=C\c1ccco1`, the inhibition was 9.7%.

Consider `COc1ccc(CC(=O)Nc2ccc(OC)c(NC(=O)c3ccco3)c2)cc1`, for which the inhibition is 11.2%.

With `CC(=O)C1=C(C)OC(N)=C(C#N)C1c1ccco1` (stereo not drawn), the inhibition was 10.4%.

On to `COc1ccc(N2C(C(C)=O)=NN(c3ccccc3)C2c2cccs2)cc1` (stereo not drawn), for which the inhibition was 10.7%.

As to `CCN1C(=O)N(C)C2(c3ccccc3)N(C)C(=O)N(C)C12c1ccccc1` (stereo not drawn), the inhibition is 12.7%.

On to `Cc1ccc(NC(=O)CN2C(=O)NC(C)(CCc3ccccc3)C2=O)cc1` (stereo not drawn), for which the inhibition is 26.7%.

For `c1ccc(-c2cc3nccc(-c4ccccn4)n3n2)cc1`, the inhibition was 61.5% (active).

`COc1ccc(N2CCN(C(=O)COc3ccc4ccccc4c3)CC2)cc1`: the inhibition was 6.1%.

For `CC(C)CN1C(=O)c2ccc(NC(=O)c3ccco3)cc2C1=O`, the inhibition was 6.2%.

`CNCc1ccccc1Sc1cc(O)ccc1O`: the inhibition was 41.3%.

For the compound `CCOC(=O)c1c(C)[nH]c(C)c1C(=O)COC(=O)c1ccc(Cl)c(S(N)(=O)=O)c1`, the inhibition was -8.6%.

Consider `Cc1ccc(NC(=O)c2ccn(C)n2)c(Br)c1`, for which the inhibition is 6%.

Regarding `C=CCn1c(O)c(C(CC)=NCCN2CCOCC2)c(=O)[nH]c1=O`, the inhibition was -15.4%.

Consider `CCOC(=O)C1CCCN(C(=O)Nc2cccc(Cl)c2)C1` (stereo not drawn), for which the inhibition was 2.6%.

With `CCOc1cc(NC(=S)NC)c(OCC)cc1NC(=O)c1ccc(OC)cc1`, the inhibition is 49.8%.

In the case of `COC1=C(Nc2ccccc2)C(=O)c2ccccc2C1=O`, the inhibition was 4.1%.

Turning to `S=C1NCCOCCOCCNC(=S)N2CCOCCOCCN1CCOCCOCC2`, the inhibition was 11.7%.

For the compound `Cn1cccc1C(=O)C(=O)Nc1ccccc1`, the inhibition is -5.5%.

As to `N#Cc1c(N)n(CCNC(=O)c2ccccc2)c2nc3ccccc3nc12`, the inhibition is 24.7%.

With `C=CCn1c(N)c(C(=O)Nc2ccc(C)c(C)c2)c2nc3ccccc3nc21`, the inhibition was 41.2%.

Regarding `COC(=O)N/N=C/c1cn(Cc2ccccc2Cl)c2ccccc12`, the inhibition was 16.8%.
